ChEMBL document CHEMBL1201862, “PubChem BioAssay data set” (2004)
The campaign covered roughly 400,000 compounds. About 1,900 (0.47%) were called active. Roughly 14% stayed inconclusive and do not appear here. No rule for the calls is given here. The sample as a whole holds a higher share of actives than the screen did.

target: Ataxin-2 (Homo sapiens) (UniProt Q99700); test: qHTS for Inhibitors of ATXN expression.; type: functional
Sequence (Q99700 whole entry): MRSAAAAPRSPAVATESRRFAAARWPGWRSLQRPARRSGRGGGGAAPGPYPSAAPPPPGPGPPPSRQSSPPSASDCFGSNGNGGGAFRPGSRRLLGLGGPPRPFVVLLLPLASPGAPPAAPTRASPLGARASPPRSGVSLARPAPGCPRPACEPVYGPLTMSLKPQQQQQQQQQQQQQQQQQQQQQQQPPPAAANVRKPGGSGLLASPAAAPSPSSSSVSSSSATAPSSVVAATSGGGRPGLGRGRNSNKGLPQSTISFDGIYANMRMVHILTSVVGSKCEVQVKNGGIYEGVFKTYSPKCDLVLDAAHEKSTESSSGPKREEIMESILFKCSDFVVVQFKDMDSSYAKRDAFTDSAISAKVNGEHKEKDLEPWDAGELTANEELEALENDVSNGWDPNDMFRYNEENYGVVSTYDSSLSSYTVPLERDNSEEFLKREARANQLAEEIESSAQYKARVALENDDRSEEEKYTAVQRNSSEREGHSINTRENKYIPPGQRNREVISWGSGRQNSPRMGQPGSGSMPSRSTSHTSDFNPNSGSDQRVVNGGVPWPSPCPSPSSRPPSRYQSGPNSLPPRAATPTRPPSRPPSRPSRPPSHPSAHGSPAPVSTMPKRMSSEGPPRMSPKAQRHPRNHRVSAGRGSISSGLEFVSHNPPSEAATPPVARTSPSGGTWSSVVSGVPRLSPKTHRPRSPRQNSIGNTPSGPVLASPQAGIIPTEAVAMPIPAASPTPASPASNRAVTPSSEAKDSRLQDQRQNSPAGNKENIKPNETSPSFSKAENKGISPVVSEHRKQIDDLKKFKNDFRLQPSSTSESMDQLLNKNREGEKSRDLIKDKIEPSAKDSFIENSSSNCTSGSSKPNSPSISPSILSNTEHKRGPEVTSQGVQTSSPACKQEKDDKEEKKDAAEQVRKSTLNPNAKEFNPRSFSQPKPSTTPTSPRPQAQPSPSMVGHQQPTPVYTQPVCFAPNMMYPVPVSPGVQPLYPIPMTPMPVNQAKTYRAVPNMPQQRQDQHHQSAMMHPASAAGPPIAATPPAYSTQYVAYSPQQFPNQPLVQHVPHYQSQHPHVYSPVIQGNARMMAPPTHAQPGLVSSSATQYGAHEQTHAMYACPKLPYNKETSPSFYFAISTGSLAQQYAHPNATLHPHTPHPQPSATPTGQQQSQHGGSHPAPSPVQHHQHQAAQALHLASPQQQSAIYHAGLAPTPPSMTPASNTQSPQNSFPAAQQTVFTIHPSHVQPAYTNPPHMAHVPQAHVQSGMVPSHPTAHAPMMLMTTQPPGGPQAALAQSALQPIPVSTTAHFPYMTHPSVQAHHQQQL

| SMILES | Potency |
| --- | --- |
| CCN(CC)c1ccc(N/C=C2\C(=O)NC(=O)N(Cc3ccco3)C2=O)cc1 | inactive |
| COC(=O)C1=C(c2cccc(OCc3ccccc3)c2)C[C@@H]2CC[C@H]1N2C(=O)NC1CCN(Cc2ccccc2)CC1 | 22.4 µM (active) |
| COc1ccc(OC)c(CN2CCN(C(=O)Cc3ccccc3)CC2)c1 | inactive |
| CCC(C(=O)Nc1ccc(Cl)cc1)N1CCCC1=O (stereo not given) | inactive |
| Cc1cc([N+](=O)[O-])c2ccccc2[n+]1[O-] | 31.6 µM (active) |
| Cc1cccc(-c2noc(-c3ccc4c(c3)OCO4)n2)c1 | inactive |
| O=C1NCN(c2ccccc2)C12CCN(C(c1cc3ccccc3o1)c1nnnn1Cc1ccccc1)CC2 (stereo not given) | 39.8 µM (active) |
| Cc1cc(=O)oc2cc(OCC(=O)N3CCN(C(C)c4ccccc4)CC3)c(Cl)cc12 (stereo not given) | inactive |
| CC(C)OCCCNC(=O)c1c(N)n(CC2CCCO2)c2nc3ccccc3nc12 (stereo not given) | inactive |
| COCCCNC(=O)c1c(N)n(Cc2ccco2)c2nc3ccccc3nc12 | inactive |
| Cc1cc(C=C2C(=O)NC(=S)NC2=O)c(C)n1-c1ccc2c(c1)OCO2 | 39.8 µM (active) |
| CC(Cc1ccccc1)NC(=O)CCCCC(=O)NC(C)Cc1ccccc1 (stereo not given) | inactive |
| COc1cc2c3c(c1OC)Oc1ccc(cc1)C[C@H]1c4c(cc(OC)c(OC)c4Oc4ccc(cc4)C[C@@H]3N(C)CC2)CCN1C | 15.8 µM (active) |
| Cc1ccc(C(=O)N[C@@H](C)CN2C3=NC[C@H](Cc4ccccc4)N3C[C@H]2Cc2ccc(O)cc2)cc1Br | 22.4 µM (active) |
| O=C(Nc1c(Cl)cccc1Cl)Oc1cccc2cccnc12 | inactive |
| CCC1(C)OC(c2ccccc2)=C/C(=C/C=C2C(=O)NC(=O)NC2=O)O1 (stereo not given) | inactive |
| O=C(c1ccc(-c2ccccc2)c(F)c1)C1CCCN(CCO)C1 (stereo not given) | inactive |
| COP(=O)(OC)c1nc(-c2cccc3ccccc23)oc1NCCc1ccccc1 | inactive |
| O=c1c2ccccc2nc(/C=C/c2ccc(O)cc2)n1-c1ccc(O)cc1 | inactive |
| Cc1ccnc(NS(=O)(=O)c2ccc(NC=C3C(=O)N(C)C(=O)N(C)C3=O)cc2)n1 | inactive |
| C[C@@]12CC[C@H](O)C[C@@H]1CC[C@H]1[C@H]2CC[C@@]2(C)[C@@H](C3=CC(=O)OC3)CC[C@]12O | 0.708 µM (active) |
| COc1ccc(Nc2cc(C)c3cc(NC(=O)c4ccccc4Cl)ccc3n2)cc1 | inactive |
| O=C1NCN(c2ccccc2)C12CCN(C(c1ccccc1OC(F)(F)F)c1nnnn1Cc1ccccc1)CC2 (stereo not given) | 39.8 µM (active) |
| Cc1cc(C)cc(N2C(=O)NC(=O)/C(=C/c3cccn3-c3ccc(Cl)cc3)C2=O)c1 | 39.8 µM (active) |

| SMILES | Potency |
| --- | --- |
| Cc1cccc(C)c1-n1nnnc1C(c1cccs1)N1CCC(n2c(O)nc3ccccc32)CC1 (stereo not given) | 20 µM (active) |
| COc1ccc(-n2c(/C=C/c3ccc(O)c(OC)c3)nc3ccccc3c2=O)cc1 | inactive |
| Clc1ccc(COC(Cn2ccnc2)c2ccc(Cl)cc2Cl)cc1 (stereo not given) | 39.8 µM (active) |
| N#CC1=C(N)Oc2c(c(=O)oc3ccccc23)C1c1ccc([N+](=O)[O-])o1 (stereo not given) | inactive |
| N#Cc1cccc(NC(=O)CSc2nc3c(cc2C#N)N2CCC3CC2)c1 | inactive |
| CC(=O)O[C@H]1CCC2C3CCC4=CC(=O)CCC4=C3C=C[C@@]21C (stereo not given in full) | inactive |
| CCCCCC[C@H]1C(=O)O[C@H](C)[C@H](NC(=O)c2cccc(NC=O)c2O)C(=O)O[C@@H](C)[C@H]1OC(=O)CC(C)C | inactive |
| Cn1c(=O)c2c(nc(NN/C=C3/C(=O)NC(=S)N(C4CCCCC4)C3=O)n2C)n(C)c1=O | inactive |
| Cc1ccc(C)c(S(=O)(=O)Nc2ccc3c(c2)CCCN3C(=O)c2cccs2)c1 | 39.8 µM (active) |
| N=C(N)N/N=C/c1ccc(N2CCOCC2)cc1 | inactive |
| Cc1cccc(C)c1-n1nnnc1C(c1cccs1)N1CCC2(CC1)C(=O)NCN2c1ccccc1 (stereo not given) | 31.6 µM (active) |
| C=CCNC(=O)c1c(N)n(Cc2ccco2)c2nc3ccccc3nc12 | inactive |
| CCCCn1nnnc1C(c1cccc(OC)c1OC)N1CCC2(CC1)C(=O)NCN2c1ccccc1 (stereo not given) | 39.8 µM (active) |
| COc1ccc(N2C(=O)NC(=O)/C(=C(/C)NCCc3c[nH]c4ccccc34)C2=O)cc1 | inactive |
| CCCCn1nnnc1C(c1cccs1)N1CCC2(CC1)C(=O)NCN2c1ccccc1 (stereo not given) | 31.6 µM (active) |
| Nc1ccc2c3c(cccc13)-c1ccccc1-2 | inactive |
| CCOc1ccc(N2C(=O)NC(=O)/C(=C\c3ccccc3[N+](=O)[O-])C2=O)cc1 | inactive |
| O=C1NC(=O)C(=Cc2ccc(-c3ccccc3[N+](=O)[O-])o2)C(=O)N1 | inactive |
| CCCNC(=O)c1c(N)n(Cc2ccco2)c2nc3ccccc3nc12 | inactive |
| COc1ccc2c3c([nH]c2c1)C(C)=NCC3 | inactive |
| COc1ccc(C(=O)C2CCCN(Cc3ccc(C)s3)C2)cc1OC (stereo not given) | inactive |
| CN1C(=O)C(=CNCCN2CCOCC2)C(=O)N(C)C1=S | inactive |
| Nc1c(C(=O)NCCN2CCOCC2)c2nc3ccccc3nc2n1Cc1ccco1 | inactive |
| O=[N+]([O-])c1ccc(N2CCOCC2)c2c1no[n+]2[O-] | 3.98 µM (active) |

| SMILES | Potency |
| --- | --- |
| C#CCN1C(=O)S/C(=C\c2ccc(N3CCOCC3)cc2C)C1=O | inactive |
| CC1=NCCc2c1[nH]c1cc(O)ccc21 | inactive |
| Cc1ccc(CN2CCCC(C(=O)c3cccc(C(F)(F)F)c3)C2)o1 (stereo not given) | inactive |
| O=C1NCN(c2ccccc2)C12CCN(C(c1cccc3ccccc13)c1nnnn1Cc1ccccc1)CC2 (stereo not given) | 39.8 µM (active) |
| O=C(c1cccn2c(=O)c3cc(Cl)ccc3nc12)N1CCC2(CC1)OCCO2 | inactive |
| COc1ccc(OCC(=O)N2CCN(C/C=C/c3ccccc3)CC2)cc1 | inactive |
| Cc1cnc(SCc2ccccn2)nc1C1CCCN(C(=O)c2scc3c2CCCC3)C1 (stereo not given) | 25.1 µM (active) |
| CCc1nc2ccc(N3CCN(C)CC3)cc2nc1CC | inactive |
| CCOc1c(Cl)cc(CNCCc2c[nH]c3ccccc23)cc1OC | 20 µM (active) |
| Cc1cccc(OP(N)(=O)Oc2cccc(C)c2)c1 | inactive |
| Nc1c(C(=O)Nc2ccc(Cl)cc2)sc2nc3c(cc12)N1CCC3CC1 | inactive |
| O=c1ccc2cc(OC3O[C@H](CO)[C@@H](O)[C@H](O)[C@H]3O)c(O)cc2o1 (stereo not given in full) | inactive |
| O=C1CN=C(c2ccccc2)c2cc(Cl)ccc2N1Cc1ccc(Cl)cc1 | 28.2 µM (active) |
| CCOC(=O)c1c(C)n(Cc2ccccc2)c2ccc(OCC(O)CNC(C)(C)C)cc12 (stereo not given) | 25.1 µM (active) |
| CCOc1ccc2nc(NN=C3C(=O)NC(=S)NC3=O)sc2c1 | 15 µM (active) |
| Nc1ccc2c(c1)Cc1cc([N+](=O)[O-])ccc1-2 | inactive |
| Clc1ccc2sc(C3CCNCC3)nc2c1 | inactive |
| Cn1c(=O)oc2cc(NC(=O)CCl)ccc21 | 31.6 µM (active) |
| COc1ccc(-n2c(/C=C/c3ccc(O)cc3)nc3ccccc3c2=O)cc1 | inactive |
| CC(C)Sc1nc2[nH]cnc(N)c-2n1 | inactive |
| CCOP(=O)(OCC)c1nc(-c2cccc3ccccc23)oc1N1CCOCC1 | inactive |
| COc1ccc(-c2nc(CN3C(=O)CN=C(c4ccccc4)c4cc(Cl)ccc43)c(C)o2)cc1 | 35.5 µM (active) |
| O=C1NC(=S)N(c2ccccc2F)C(=O)/C1=C\c1cccs1 | 31.6 µM (active) |
| C[n+]1c2cc(N)ccc2cc2ccc(N)cc21 | inactive |

| SMILES | Potency |
| --- | --- |
| CC[N+](C)(CC)CCC[n+]1c(-c2ccccc2)c2cc(N)ccc2c2ccc(N)cc21 | 11.2 µM (active) |
| COc1ccc(S(=O)(=O)Nc2ccccc2OC)cc1NN=C1C(=O)NC(=S)NC1=O | 39.8 µM (active) |
| CC(C)CNC(=O)c1c(N)n(Cc2ccco2)c2nc3ccccc3nc12 | inactive |
| CC1(C)OC(c2ccccc2)=C/C(=C/C=C2C(=O)NC(=O)NC2=O)O1 | inactive |
| COc1ccc2cc1Oc1ccc(cc1)C[C@H]1c3cc(c(OC)cc3CCN1C)Oc1c(O)c(OC)cc3c1[C@H](C2)N(C)CC3 | 20 µM (active) |
| COc1ccc(-n2nnnc2C(c2ccccc2OC(F)(F)F)N2CCC3(CC2)C(=O)NCN3c2ccccc2)cc1 (stereo not given) | 39.8 µM (active) |
| CN1C(=O)/C(=C/c2cccn2-c2ccc3ccccc3c2)C(=O)NC1=S | 39.8 µM (active) |
| CCC1(OC(=O)CN)C(=O)OCc2c1cc1n(c2=O)Cc2cc3ccccc3nc2-1 (stereo not given) | inactive |
| O=C1NC(=O)C(=Cc2ccc(SC3CCCCC3)o2)C(=O)N1 | 22.4 µM (active) |
| COc1ccc(Nc2nc(N)nc(CSc3nc4ccccc4s3)n2)cc1 | 39.8 µM (active) |
| Cc1nc2ccc(N3CCN(C)CC3)cc2nc1C | inactive |
| CCCN=C1C(=O)C2=C(C(O)=C1C)N1CC3NC3[C@@]1(OC)C2COC(N)=O (stereo not given in full) | inactive |
| CCCCn1c(NC(=O)c2ccc(Br)o2)c(C(=O)OCC)c2nc3ccccc3nc21 | inactive |
| O=c1c2ccccc2nc(/C=C/c2ccc(O)c(O)c2)n1-c1ccccc1 | inactive |
| CC[C@@H]1CN2CCc3cc(OC)c(OC)cc3[C@H]2C[C@@H]1C[C@@H]1NCCc2cc(O)c(OC)cc21 | 0.0631 µM (active) |
| Cc1cccc(N2C(=O)NC(=O)/C(=C/c3cc4c(cc3[N+](=O)[O-])OCO4)C2=O)c1 | inactive |
| CCCCn1c(NS(=O)(=O)c2ccccc2)c(C(=O)OCC)c2nc3ccccc3nc21 | inactive |
| Cc1cccc(C)c1-n1nnnc1C(c1ccnc2ccccc12)N1CCC2(CC1)C(=O)NCN2c1ccccc1 (stereo not given) | 39.8 µM (active) |
| O=C(NC1CCCCC1)N1Cc2cc(-c3ccccc3)ccc2-n2nncc2C1 | 39.8 µM (active) |
| COc1cccc(C(c2nnnn2Cc2ccccc2)N2CCC3(CC2)C(=O)NCN3c2ccccc2)c1OC (stereo not given) | 39.8 µM (active) |
| CCOc1c(Cl)cc(CNC(C)C(O)c2ccccc2)cc1OC (stereo not given) | inactive |
| COc1cc(/C=C/c2nc3ccccc3c(=O)n2-c2ccccc2O)ccc1O | inactive |
| Oc1nc2ccccc2n1C1CCN(C(c2ccccc2)c2nnnn2-c2ccc3c(c2)OCCO3)CC1 (stereo not given) | 14.1 µM (active) |
